According to PubChem BioAssay:
A number with no mark means an inactive call. No rule for the calls is given here.

What follows are molecules tested against Pantothenate synthetase (Mycobacterium tuberculosis (strain ATCC 25618 / H37Rv)) (UniProt P9WIL5) (assay: Recombinant Mtb pantothenate synthetase (PanC) inhibitors, coupled enzyme, confirmatory (AID 375;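 also: 0% = full reaction with vehicle and 100% = no enzyme background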)). Settings: coupled enzyme assay; at 10 µM, stronger effect = higher value.
Sequence of Pantothenate synthetase (Mycobacterium tuberculosis (strain ATCC 25618 / H37Rv)) (P9WIL5 whole entry, looked up): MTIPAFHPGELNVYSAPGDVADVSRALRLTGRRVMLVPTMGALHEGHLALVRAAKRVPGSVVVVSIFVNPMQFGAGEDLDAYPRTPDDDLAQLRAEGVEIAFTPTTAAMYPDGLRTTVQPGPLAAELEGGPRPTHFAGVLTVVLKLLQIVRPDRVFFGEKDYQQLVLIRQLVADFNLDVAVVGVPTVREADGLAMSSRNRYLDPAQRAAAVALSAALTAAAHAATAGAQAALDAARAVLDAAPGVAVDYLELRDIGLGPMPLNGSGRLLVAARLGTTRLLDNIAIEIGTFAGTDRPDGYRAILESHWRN
For `COCC(=O)Nc1cc(OC)ccc1OC`, the inhibition was 3%. `CC(=O)NCC(=O)OC(C)C(=O)Nc1ccc(C(C)=O)cc1` (stereo not given) gave an inhibition of 3%. With `O=C(NC12CC3CC(CC(C3)C1)C2)N1CCN(C(=O)C2CCCO2)CC1` (stereo not given) the inhibition was 7%. In the case of `O=C(CCSc1nccn1Cc1ccccc1)N1CCOCC1`, the inhibition is reported as 0%. With `COCCOC(=O)c1[nH]c2c(c1C)C(=O)CC(c1ccc(N(C)C)cc1)C2` (stereo not given) the inhibition was 0%. `COc1ccc(CCN(C)CCCC(C#N)(c2ccc(OC)c(OC)c2)C(C)C)cc1OC` (stereo not given) showed an inhibition of 0%. `CCCNC(=O)C1CN(S(=O)(=O)c2ccccc2)CCN1S(=O)(=O)c1ccccc1` (stereo not given) gave an inhibition of 0%. `O=C(Nc1ccc(F)cc1)NC1CCN(Cc2nnnn2Cc2ccco2)CC1` was tested, and the inhibition was 0%. Molecule `CC(C)C(c1nnnn1C1CCCC1)N1CCN(C(=O)c2ccco2)CC1` (stereo not given) has an inhibition of 3%. `COc1ccccc1CNC(=O)Nc1cccs1` was tested, and the inhibition was 0%. With `CNC(=O)CSc1nnc(-c2cc(C)cc(C)c2)o1` the inhibition was 7%. For `CC1CN(C2CCCCC2)c2nc3c(c(=O)[nH]c(=O)n3C)n2C1` (stereo not given), the inhibition was 2%. With `c1ccc(CNc2c3c(nc4ncnn24)CCCC3)nc1` the inhibition was 0%. Molecule `CCCN(CCC)C(=O)CC(c1ccc(F)cc1)c1ccco1` (stereo not given) has an inhibition of 1%. `CN(C)C(=O)Oc1ccc[n+](C)c1` showed an inhibition of 4%. Molecule `Cc1cccc(-n2ncc3c(N4CCC5(CC4)OCCO5)ncnc32)c1` has an inhibition of 7%. With `Cc1ccc(CNc2cc(-c3nn4c(C)nnc4s3)ccc2C)s1` the inhibition was 4%. `Cc1ccc(-n2c(Cc3cccn3C)nnc2SCC(=O)NCc2ccc3c(c2)OCO3)cc1` was tested, and the inhibition was 0%. Work on `O=C(Nc1ccc(N2CCOCC2)cc1)Nc1ccc2nc(-c3ccco3)c(-c3ccco3)nc2c1` yielded an inhibition of 4%. `CCSc1nc2ccccc2n1CCC(=O)O` was tested, and the inhibition was 0%. `COc1ccc(S(=O)(=O)N2CN(Cc3ccco3)c3nc4ccccc4nc32)cc1` was tested, and the inhibition was 0%. `CCCn1c2ccccc2c2nnc(SCC(=O)Nc3ncccn3)nc21` showed an inhibition of 8%. `Cc1ccc(-n2c(-c3ccncc3)nnc2-c2cccs2)cc1` showed an inhibition of 1%. `CC1CCN(C(=O)CSc2nc3c(cnn3-c3ccccc3)c(=O)[nH]2)CC1` gave an inhibition of 0%. `CCOc1ccccc1-n1c(SCC(=O)NC2CCCC2)nnc1-c1ccoc1C` gave an inhibition of 1%. `O=S(=O)(Nc1cccnc1)c1ccc2c(c1)OCCO2` was tested, and the inhibition was 1%. `CCCC(O)(CCN(C)C)c1ccc(OC)cc1` (stereo not given) was tested, and the inhibition was 0%. For `CC(=O)NCCc1ccc(S(=O)(=O)NCc2ccc3c(c2)OCO3)cc1`, the inhibition was 0%. Molecule `Cc1csc(NC(=O)c2ccoc2C)n1` has an inhibition of 0%. For `O=C(NC1CCCC1)C(NS(=O)(=O)c1cccc2nsnc12)c1ccccc1` (stereo not given), the inhibition was 7%. With `CC1=C(C)C(=O)NC(Nc2nc(C)c3cc(C)cc(C)c3n2)N1` (stereo not given) the inhibition was 0%. Work on `COc1ccc(C(C)(C)C)cc1NC(=O)Nc1ccc2c(c1)OCO2` yielded an inhibition of 5%. Molecule `COCCCn1c(=N)c(C(=O)NCC2CCCO2)cc2c(=O)n3cccc(C)c3nc21` (stereo not given) has an inhibition of 0%. `O=C1CN(c2nc3ccccc3n3cnnc23)CC(=O)N1CCc1ccccc1` gave an inhibition of 4%. `COCCNC(=O)c1cc(-c2cccs2)on1` was tested, and the inhibition was 0%. For `CC1CCN(Cc2ccc(-c3nn[nH]n3)cc2)CC1`, the inhibition was 0%. Molecule `CC(C)(C)C1CCc2[nH]nc(C(=O)O)c2C1` (stereo not given) has an inhibition of 5%. `O=C(O)COc1ccc(Oc2ccccc2)cc1` gave an inhibition of 3%. `O=C1CCC(=O)N1OCCCCOc1ccccc1` was tested, and the inhibition was 2%. `Cc1ccc(F)cc1NC(=O)C1CCCN(c2ncccn2)C1` (stereo not given) showed an inhibition of 7%.
